Compounds with a hit are over-represented: about 22% of the library has one in this group of screens.
Pf growth 96h: Primary qHTS for delayed death inhibitors of the malarial parasite plastid, 96 hour incubation; P. falciparum luciferase reporter growth, 96 h; AID 504834, 2011; actives 6.9% (n = 320,000); Potency, µM (doses to about 28.7 µM), inactives show at the top dose activity change, negative = inhibition, actives largely listed as inhibitors; further: potency means the concentration at half of the fitted maximal effect; on the % scale 0 is the no-effect control and ±100 the full control effect
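Erythrocytes infected with luciferase-expressing P. falciparum were dispensed at 2% hematocrit and 0.05% parasitemia (final), then incubated with compounds 96 hours at 37 C in 5% CO2. Luminescence after detection reagent addition reported growth.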
Pf growth 48h: Primary qHTS for delayed death inhibitors of the malarial parasite plastid, 48 hour incubation; actives 5.9% (n = 310,000); Potency, µM (top dose mostly 28.7 µM), inactives show at the highest dose activity change, negative = inhibition, most hits filed as inhibitors; P. falciparum luciferase growth in erythrocytes, 48 h; further: potency means the concentration at half of the fitted maximal effect; on the % scale 0 is the no-effect control and ±100 the full control effect
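Erythrocytes infected with P. falciparum carrying an integrated firefly luciferase reporter (2% hematocrit, 0.1% parasitemia final) were exposed to compounds in RPMI 1640 with 0.5% Albumax at 37 C, 5% CO2. Growth inhibition was scored as reduced luminescence.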
CHX counter: Cycloheximide Counterscreen for Small Molecule Inhibitors of Shiga Toxin; cell reporter, cycloheximide protein synthesis inhibition counterscreen; max response, %; actives 12% (n = 300,000); AID 2314, 2010; in the data active means max response mostly above about 13%, no sharp cut-off; inactive means mostly below about 14%; further: read at 38.3 µM for the half of the compounds with a filed dose; 0% is about no effect
Shiga toxin inh: A qHTS for Small Molecule Inhibitors of Shiga Toxin. Vero cells, Shiga toxin protein synthesis inhibition reporter. inhibition, % at 38.7 µM. actives 9.2% (n = 290,000). AID 2315, 2010; in the data active means inhibition mostly above about 28%, no sharp cut-off; inactive means mostly below about 43%; further: 0% is about no effect
LmPK inh: qHTS Assay for Inhibitors of Leishmania Mexicana Pyruvate Kinase (LmPK). purified LmPK, Kinase-Glo ATP luminescence, 1 h. AID 1721, 2009. actives 0.37% (n = 290,000). Q27686. Potency, µM (titrated, usually from 57.5 µM), without a hit: at the highest dose activity change, negative = inhibition, most hits filed as inhibitors; further: potency means the concentration at half of the fitted maximal effect; on the % scale 0 is the no-effect control and ±100 the full control effect
Target sequence (Q27686 whole entry, looked up): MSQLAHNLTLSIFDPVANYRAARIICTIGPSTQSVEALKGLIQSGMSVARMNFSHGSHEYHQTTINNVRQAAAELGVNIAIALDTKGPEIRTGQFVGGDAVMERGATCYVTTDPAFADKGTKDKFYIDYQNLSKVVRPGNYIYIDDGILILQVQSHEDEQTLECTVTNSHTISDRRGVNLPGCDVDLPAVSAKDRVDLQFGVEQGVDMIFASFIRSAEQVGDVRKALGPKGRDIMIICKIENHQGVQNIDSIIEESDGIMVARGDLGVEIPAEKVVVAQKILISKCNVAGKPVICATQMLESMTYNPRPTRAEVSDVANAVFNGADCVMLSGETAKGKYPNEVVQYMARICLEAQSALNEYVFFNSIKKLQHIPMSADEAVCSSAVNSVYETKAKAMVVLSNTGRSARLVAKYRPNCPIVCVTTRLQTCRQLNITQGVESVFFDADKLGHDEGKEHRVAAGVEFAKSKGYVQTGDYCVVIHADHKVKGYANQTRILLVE
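Pyruvate kinase activity monitored as ATP production (luciferase luminescence). Conditions: 0.1 nM enzyme, 0.5 mM PEP, 0.1 mM ADP, 1 h, RT; normalized against uninhibited and no-enzyme wells.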
* = called active by the depositor; ? = inconclusive; . = no result shown; + = active, no number; [ ] = another dose, or the depositor's remark. Unless noted, the call rests on the fitted dose curve; in most records, active means well fitted inhibition curve with a large enough effect; inconclusive means small, poorly fitted or top-dose-only effect, or another doubt; inactive means no such curve, though single readings can be large or run the other way.

SMILES | Pf growth 96h | Pf growth 48h | CHX counter | Shiga toxin inh | LmPK inh
Cc1csc(NC(=O)CSc2nnc(CCNC(=O)c3ccc(Cl)c(Cl)c3)n2C)n1 | -3.9% | . | 15.4 | -7.4 | 3.5%
CCN1CCN(Cc2c(O)ccc3c2O/C(=C\c2ccc(C)cc2)C3=O)CC1 | 2.33µM* | 5.22µM* | -1.0 | 3.2 | 2.4%
Cc1ccc(C)c(OCC(=O)N2CCc3ccccc3C2)c1 | 36.6% | 20.5% | 13.2* | 25.5 | 1.7%
Cn1cccc1C(=O)NNC(=O)COc1ccccc1Cl | 33.2% | 56.5% | . | . | .
C/C(=N\NC(=O)C1COc2ccccc2O1)c1ccc(C)o1 (centres undefined) | -28.0% | . | -3.9 | -9.1 | -0.5%
O=C(Nc1cccc(Cl)c1)NC1CCCCC1 | -14.8% | 102.0% | 37.9* | 91.5* | -0.1%
COc1ccc(O)c(C(=O)c2cnn(-c3ccccc3)c2)c1 | -22.6% | 25.6% | 28.6* | 95.8* | -2.3%
N=C(N)c1ccc2cc(OC(=O)c3ccc(N=C(N)N)cc3)ccc2c1 | 1.07µM* | 12µM* | . | . | .
COc1cc(C2C(C#N)=C(N)N(c3sc4c(c3C#N)CCCC4)C3=C2C(=O)CC(C)(C)C3)cc(OC)c1OC (centres undefined) | 11.7µM* | ? | -0.1 | -15.6 | -2.1%
O=C(c1ccccc1)N(C(=O)c1ccccc1)c1ncnc2c1C(c1ccccc1)c1c(ccc3ccccc13)O2 (centres undefined) | 27.0% | ? | . | . | .
C=C(C)C1CC=C(C)/C(=N/NC(=O)C2CC2c2ccccc2)C1 (centres undefined) | 2.1% | ? | 11.1 | 29.8 | 10.5%
COc1cc(Br)cc(/C=C/c2ccc3cccc(O)c3n2)c1O | 10.3% | -12.5%[0.00184 µM] | 32.1* | 74.5* | 4.3%
O=C(NC1CCOC1)c1cc(COc2cccc(C(F)(F)F)c2)on1 (centres undefined) | ? | -23.9% | 40.7* | 66.3* | -0.1%
CCN1CCN(c2cc(C)c3cc(NC(=O)c4cnccn4)ccc3n2)CC1 | -20.0% | . | 4.4 | 24.1 | 3.1%
CCCCOC(=O)/C(=C/C=C/c1ccccc1)NC(=O)c1ccccc1 | -21.8% | ? | 48.6* | 40.8 | 4.7%
CCCOC(=O)/C(=C\C=C\c1ccccc1)NC(=O)c1ccccc1 | 19.4% | -16.3% | 16.2* | 15.4 | 8.8%
COc1ccc(C(c2nnnn2CC2CCCO2)N2CCN(c3cccc(C)c3C)CC2)cc1 (centres undefined) | 2.9% | 9.28µM* | -5.0 | 3.5 | -2.4%
CCC(O)c1cc2c(cc1NC(=O)c1ccc(C)cc1)OCCO2 (centres undefined) | 23.5% | -27.9% | 17.4 | 33.7 | -4.7%
CCOc1nc2cnccc2n(CC(=O)Nc2cccc(C)c2C)c1=O | -6.1% | 8.5% | -6.9 | -15.1 | -5.2%
CC(=O)Nc1ccccc1-c1nc2ccc(C(=O)N3CCN(c4ccccc4)CC3)cc2[nH]c1=O | ? | -2.4% | -1.2 | 13.2 | -1.9%
COc1cccc(C2N=C(c3ccccc3C)NO2)c1OC (centres undefined) | 79.4% | 63.4% | 27.2* | 51.2* | 5.3%
Cc1nn(CCC(=O)O)c2nc(-c3cccnc3)cc(C(F)(F)F)c12 | ? | -18.8% | -4.2 | -3.9 | -2.8%
Cc1ccc(S(=O)(=O)N2CCOCC2)cc1NC(=O)CSc1n[nH]c(N)n1 | -6.8% | -19.0% | -1.3 | -5.6 | 3.7%
COc1ccc(N/C=C(\C=C\C#N)S(=O)(=O)c2ccccc2)cc1 | -7.9% | 5.5% | -4.1 | -13.2 | 5.0%
CCOC(=O)C(=CNc1ccc(OC)cc1[N+](=O)[O-])C(=O)OCC | -16.7% | 12.5% | -0.3 | 2.8 | 1.9%
SMILES | Pf growth 96h | Pf growth 48h | CHX counter | Shiga toxin inh | LmPK inh
CN(c1ccc(F)cc1)S(=O)(=O)c1ccc(Cl)c(C(=O)NC2(C)CCS(=O)(=O)C2)c1 (centres undefined) | ? | -8.9% | . | . | .
O=C(Nc1ncccc1Cl)C1COc2ccccc2O1 (centres undefined) | . | -84.9% | 52.8* | 160.9* | -3.5%
Cc1ccc(NC(=O)C2COc3ccccc3O2)cc1 (centres undefined) | ? | 79.0% | 35.0* | 105.4* | -6.6%
Cc1cccc(Nc2ccccc2C(=O)OCC(=O)NCc2ccco2)c1C | 11.7µM* | ? | 18.9 | 29.6 | 0.4%
Cc1cc([N+](=O)[O-])ccc1NC(=O)COc1nsnc1N1CCOCC1 | -26.5% | 1.85µM* | -2.7 | -5.1 | -0.8%
CCOC(=O)N1CCN(C(=O)CSCC(=O)Nc2nc(-c3ccc(-c4ccccc4)cc3)cs2)CC1 | 10.4µM* | ? | 32.1* | + | -3.5%
Cc1cc(CN(C)C(=O)CCc2nnc(Cc3cccc(C(F)(F)F)c3)o2)on1 | ? | 13.2% | 33.2* | 58.1* | 4.0%
CC(C)(C)OC(=O)N1CSC[C@H]1C(=O)NC[C@H](CC(=O)O)c1ccc(Cl)cc1 | 17.9% | 1.3% | 2.3 | 5.4 | -4.3%
O=C(CSc1nc(-c2ccc(F)cc2)nc2c1Cc1ccccc1O2)Nc1cccc(C(=O)O)c1 | ? | 467.0% | -1.1 | 9.8 | -2.2%
Cc1cc(C)nc(Nc2ccccc2Br)n1 | ? | 22.2% | -2.4 | -10.1 | -1.9%
CC1=C(C#N)C(c2cccnc2)C2=C(CC(c3ccc(Cl)cc3)CC2=O)N1 (centres undefined) | 6.57µM* | . | -7.0 | -10.6 | -3.3%
CCC(C)[C@H](N)c1cn([C@@H](Cc2ccc(O)cc2)C(=O)N2CCNCC2)nn1 (some centres undefined) | 74.6% | 25.5% | 5.6 | -20.8 | 1.7%
O=C(CCNC(=O)c1ccco1)Nc1ccc(Cl)cc1F | 30.9% | 8.6% | 30.6 | -7.7 | 0.1%
O=C(NC12CC3CC(CC(C3)C1)C2)c1cc([N+](=O)[O-])ccc1Cl | ? | ? | -2.8 | . | 1.7%
c1ccc2c(c1)ncn2-c1ncnc2sc3c(c12)CCCC3 | -0.8% | 18.7% | -5.4 | -34.0 | -6.7%
COc1ccc(-c2cc(=O)c3cc(OC)ccc3o2)cc1 | 437.5% | 291.3% | 55.2 | 66.0* | -17.5%
O=c1[nH]cnc2c1c(-c1ccccc1)cn2-c1cccc(Cl)c1 | ? | -23.2% | 9.8 | -3.8 | 2.5%
O=C(Cc1ccc(NS(=O)(=O)c2ccc(F)cc2)cc1)NCc1cccnc1 | -3.5% | 2.3% | -6.4 | -7.9 | 8.0%
COc1ccc(C(=O)Nc2ccc(Cl)c(Cl)c2)c(OC)n1 | -12.9% | 312.4% | 20.7* | 45.4* | 3.3%
Cc1cc(N2CCCC2)ccc1/C=C1\NC(=S)N(C)C1=O | 0.0% | 81.9% | 21.4* | 27.8 | -4.1%
CCC(=O)Nc1c2c(nc3c1CCC3)CCCC2 | 2.08µM* | 6.5% | -1.7 | -9.9 | -4.9%
Clc1c(-c2nnc3n2CCCCC3)sc2ccccc12 | ? | . | 2.7 | -7.9 | -5.8%
CC(C)c1nnc(NC(=O)c2cccnc2)s1 | 41.4% | 105.1% | 30.7* | 29.0 | 0.6%
CN(C)S(=O)(=O)c1ccc(Cl)c(NC(=O)COC(=O)/C=C/c2ccco2)c1 | 14.2% | 42.4% | -0.9 | 17.4 | 5.5%
